# Test results from PubChem BioAssay (EPA / NIEHS).
# Calls of active or inactive are those of the source. The calls were made as follows: active = hit-call score of the fitted dose curve at least 0.9, where 1 is the maximum; inactive = score below 0.9.
# What was measured:
# [1] = read-out: Thrombomodulin, THBD (gene 7056); assay: BSK_CASM3C_Thrombomodulin: BioMAP Diversity Plus: CASM3C Assay for Thrombomodulin Biomarker Activity (AID 2283051); conditions: primary human coronary artery smooth muscle cells; actives raise or lower the signal;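 also: thrombomodulin protein level measured by ELISA 24 h after dosing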
# [2] = read-out: Tissue Factor, F3 (gene 2152); assay: BSK_CASM3C_TissueFactor: BioMAP Diversity Plus: CASM3C Assay for Tissue Factor Biomarker Activity (AID 2283052); conditions: primary human coronary artery smooth muscle cells; actives raise or lower the signal;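 also: cell surface tissue factor protein level read by ELISA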
# [3] = read-out: Interferon-gamma inducible Protein 10 (IP10), CXCL10 (gene 3627); assay: BSK_hDFCGF_IP10: BioMAP Diversity Plus: hDFCGF Assay for Interferon-gamma inducible Protein 10 (IP10) Biomarker Activity (AID 2283053); conditions: primary human foreskin fibroblasts; actives raise or lower the signal
# Procedure, shortened: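 Cells: human dermal foreskin fibroblasts. Exposure: 24 h post-dosing. Detection: IP-10 ELISA, with values expressed against DMSO controls and fitted in both directions.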
# [4] = read-out: Urokinase-type plasminogen activator receptor (uPAR), PLAUR (gene 5329); assay: BSK_CASM3C_uPAR: BioMAP Diversity Plus: CASM3C Assay for Urokinase-type plasminogen activator receptor (uPAR) Biomarker Activity (AID 2283054); conditions: primary human coronary artery smooth muscle cells; actives raise or lower the signal;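 also: cell-surface uPAR protein level quantified by ELISA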
# [5] = read-out: Vascular cell adhesion molecule 1 (VCAM1), VCAM1 (gene 7412); assay: BSK_CASM3C_VCAM1: BioMAP Diversity Plus: CASM3C Assay for Vascular cell adhesion molecule 1 (VCAM1) Biomarker Activity (AID 2283055); conditions: primary human coronary artery smooth muscle cells; actives raise or lower the signal;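 also: VCAM-1 protein level quantified by ELISA on the cells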
# [6] = read-out: Collagen III, COL3A1 (gene 1281); assay: BSK_hDFCGF_CollagenIII: BioMAP Diversity Plus: hDFCGF Assay for Collagen III Biomarker Activity (AID 2283056); conditions: primary human foreskin fibroblasts; actives raise or lower the signal
# Procedure, shortened: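 ELISA read-out of collagen III from human skin fibroblast cultures sampled 24 h post-dosing. Values were derived by bidirectional fitting relative to the DMSO vehicle control.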
# [7] = read-out: Epidermal growth factor receptor (EGFR), EGFR (gene 1956); assay: BSK_hDFCGF_EGFR: BioMAP Diversity Plus: hDFCGF Assay for Epidermal growth factor receptor (EGFR) Biomarker Activity (AID 2283057); conditions: primary human foreskin fibroblasts; actives raise or lower the signal
# Procedure, shortened: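 Dosing human primary skin fibroblasts, then measuring surface EGFR by ELISA at 24 h, gives the endpoint; gains and losses relative to DMSO were fitted in both directions.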
# [8] = read-out: Interleukin-8 (IL8), CXCL8 (gene 3576); assay: BSK_hDFCGF_IL8: BioMAP Diversity Plus: hDFCGF Assay for Interleukin-8 (IL8) Biomarker Activity (AID 2283058); conditions: primary human foreskin fibroblasts; actives raise or lower the signal
# Procedure, shortened: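 Cells used are human skin primary fibroblasts. Chemical is added, cultures run 24 h, then IL-8 is quantified by ELISA, and gain or loss versus DMSO control is fitted in both directions.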
# [9] = BSK_hDFCGF_Proliferation: Cell Proliferation Assessment in the BioMAP Diversity Plus: hDFCGF Assay (AID 2283059); conditions: primary human foreskin fibroblasts;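 also: curves fitted for both rise and fall of signal versus DMSO baseline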
# Procedure, shortened: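 Sub-confluent human foreskin fibroblast cultures receive test chemical […]. Relative cell number is quantified by sulforhodamine B staining (0.1%, after 10% TCA fixation) at 560 nm, with bidirectional fitting referenced to DMSO.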
# [10] = read-out: Macrophage colony-stimulating factor (MCSF), CSF1 (gene 1435); assay: BSK_hDFCGF_MCSF: BioMAP Diversity Plus: hDFCGF Assay for Macrophage colony-stimulating factor (MCSF) Biomarker Activity (AID 2283060); conditions: primary human foreskin fibroblasts; actives raise or lower the signal
# Procedure, shortened: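 Primary human foreskin fibroblasts dosed with chemical; 24 h later, M-CSF quantified by ELISA; curves fitted in both directions vs DMSO negative control.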
# [11] = BSK_hDFCGF_SRB: Viability Assessment in the BioMAP Diversity Plus: hDFCGF Assay (AID 2283061); conditions: primary human foreskin fibroblasts;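 also: cells exposed to compound for 24 h before the read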
# Procedure, shortened: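 Readout is SRB absorbance at 560 nm, reflecting total protein in parallel cultures of human foreskin fibroblasts harvested 24 h after chemical dosing. Activity was fitted bidirectionally relative to DMSO.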
# [12] = read-out: TIMP metallopeptidase inhibitor 1 (TIMP1), TIMP1 (gene 7076); assay: BSK_hDFCGF_TIMP1: BioMAP Diversity Plus: hDFCGF Assay for TIMP metallopeptidase inhibitor 1 (TIMP1) Biomarker Activity (AID 2283062); conditions: primary human foreskin fibroblasts; actives raise or lower the signal
# Procedure, shortened: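 Human skin fibroblasts (primary), hDFCGF system; compound exposure 24 h; TIMP-1 by ELISA; bidirectional fit vs DMSO negative control; overt cytotoxicity by SRB in parallel wells.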
# [13] = read-out: Monokine induced gamma interferon (MIG), CXCL9 (gene 4283); assay: BSK_hDFCGF_MIG: BioMAP Diversity Plus: hDFCGF Assay for Monokine induced gamma interferon (MIG) Biomarker Activity (AID 2283063); conditions: primary human foreskin fibroblasts; actives raise or lower the signal
# Procedure, shortened: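 Chemicals were added to primary human foreskin fibroblast cultures, which were sampled 24 h later. MIG levels were then quantified by ELISA and responses fitted in both directions relative to DMSO.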
# [14] = read-out: Matrix Metallopeptidase 1 (MMP1), MMP1 (gene 4312); assay: BSK_hDFCGF_MMP1: BioMAP Diversity Plus: hDFCGF Assay for Matrix Metallopeptidase 1 (MMP1) Biomarker Activity (AID 2283064); conditions: primary human foreskin fibroblasts; actives raise or lower the signal
# Procedure, shortened: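 Human foreskin fibroblasts exposed to chemical for 24 h; MMP1 detected by ELISA, with DMSO as baseline for bidirectional fitting.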
# [15] = read-out: Vascular cell adhesion molecule 1 (VCAM1), VCAM1 (gene 7412); assay: BSK_hDFCGF_VCAM1: BioMAP Diversity Plus: hDFCGF Assay for Vascular cell adhesion molecule 1 (VCAM1) Biomarker Activity (AID 2283065); conditions: primary human foreskin fibroblasts; actives raise or lower the signal;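 as to AC50: VCAM-1 protein level quantified by ELISA after 24 h chemical exposure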
# Procedure, shortened: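 Human foreskin fibroblast primary cells, chemical exposure 24 h; VCAM-1 by ELISA; bidirectional fit, DMSO = negative control/baseline.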
# [16] = read-out: Plasminogen activator inhibitor-1 (PAI1), SERPINE1 (gene 5054); assay: BSK_hDFCGF_PAI1: BioMAP Diversity Plus: hDFCGF Assay for Plasminogen activator inhibitor-1 (PAI1) Biomarker Activity (AID 2283066); conditions: primary human foreskin fibroblasts; actives raise or lower the signal
# Procedure, shortened: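 Fibroblasts from human foreskin were treated with test chemical. After 24 h, PAI-1 was measured by ELISA. Activity was fitted in both directions relative to DMSO.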
# [17] = read-out: Intercellular Adhesion Molecule 1 (ICAM1), ICAM1 (gene 3383); assay: BSK_KF3CT_ICAM1: BioMAP Diversity Plus: KF3CT Assay for Intercellular Adhesion Molecule 1 (ICAM1) Biomarker Activity (AID 2283067); conditions: primary human keratinocytes with fibroblasts; actives raise or lower the signal
# Procedure, shortened: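 ICAM-1 levels are measured by ELISA 24 h after dosing a primary human co-culture of keratinocytes and foreskin fibroblasts. Activity in either direction is fitted relative to DMSO vehicle.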
# [18] = read-out: Interferon-gamma inducible Protein 10 (IP10), CXCL10 (gene 3627); assay: BSK_KF3CT_IP10: BioMAP Diversity Plus: KF3CT Assay for Interferon-gamma inducible Protein 10 (IP10) Biomarker Activity (AID 2283068); conditions: primary human keratinocytes with fibroblasts; actives raise or lower the signal
# Procedure, shortened: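 ELISA read-out of IP-10 after 24 h chemical dosing of human skin primary co-culture (keratinocytes, foreskin fibroblasts). Gain or loss of signal relative to DMSO, bidirectional curve fit.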
# [19] = BSK_KF3CT_SRB: Viability Assessment in the BioMAP Diversity Plus: KF3CT Assay (AID 2283069); conditions: primary human keratinocytes with fibroblasts;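 also: read 24 h after compound addition; fitted for both signal gain and loss against DMSO baseline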
# Procedure, shortened: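 Overt cytotoxicity is assessed as total protein by sulforhodamine B staining in parallel human skin co-cultures at 24 h after dosing. DMSO serves as negative control and baseline.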
# [20] = read-out: Interleukin-1 alpha (IL1a), IL1A (gene 3552); assay: BSK_KF3CT_IL1a: BioMAP Diversity Plus: KF3CT Assay for Interleukin-1 alpha (IL1a) Biomarker Activity (AID 2283070); conditions: primary human keratinocytes with fibroblasts; actives raise or lower the signal
# Procedure, shortened: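 Readout is IL-1a level by ELISA, compared bidirectionally with DMSO as baseline. Cells: human keratinocytes co-cultured with foreskin fibroblasts, harvested 24 h post-dose.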
compound,measurement,setting,value
CCCCCCCCCCCCO,outcome,[1],inactive
same,AC50,[2],32.3 µM (active)
same,AC50,[3],29.3 µM (active)
same,outcome,[4],inactive
same,AC50,[5],31 µM (active)
same,AC50,[6],15.4 µM (active)
same,AC50,[7],19.8 µM (active)
same,AC50,[8],37.4 µM (active)
same,AC50,[9],26.5 µM (active)
same,AC50,[10],33.4 µM (active)
same,AC50,[11],30.6 µM (active)
same,AC50,[12],36.4 µM (active)
same,AC50,[13],33.3 µM (active)
same,AC50,[14],31 µM (active)
same,AC50,[15],25.8 µM (active)
same,AC50,[16],29.7 µM (active)
same,AC50,[17],32.7 µM (active)
same,AC50,[18],37.7 µM (active)
same,AC50,[19],32.8 µM (active)
same,AC50,[20],30.6 µM (active)
CC(C)(O)c1ccc(CNC(=O)c2cccnc2Oc2ccc3nonc3c2)cc1,outcome,[1],inactive
same,outcome,[2],inactive
same,outcome,[3],inactive
same,outcome,[4],inactive
same,outcome,[5],inactive
same,outcome,[6],inactive
same,outcome,[7],inactive
same,outcome,[8],inactive
same,outcome,[9],inactive
same,outcome,[10],inactive
same,outcome,[11],inactive
same,outcome,[12],inactive
same,outcome,[13],inactive
same,outcome,[14],inactive
same,outcome,[15],inactive
same,outcome,[16],inactive
same,outcome,[17],inactive
same,outcome,[18],inactive
same,outcome,[19],inactive
same,outcome,[20],inactive
O=C(O)Cc1cc(I)c(Oc2ccc(O)c(I)c2)c(I)c1,outcome,[1],inactive
same,outcome,[2],inactive
same,outcome,[3],inactive
same,outcome,[4],inactive
same,outcome,[5],inactive
same,AC50,[6],8.91 µM (active)
same,outcome,[7],inactive
same,outcome,[8],inactive
same,AC50,[9],13.7 µM (active)
same,outcome,[10],inactive
same,AC50,[11],20.2 µM (active)
same,outcome,[12],inactive
same,outcome,[13],inactive
same,AC50,[14],19.4 µM (active)
same,outcome,[15],inactive
same,AC50,[16],10.4 µM (active)
same,outcome,[17],inactive
same,AC50,[18],26.8 µM (active)
same,AC50,[19],25.5 µM (active)
same,outcome,[20],inactive
CO[C@H]1/C=C/O[C@@]2(C)Oc3c(C)c(O)c4c(O)c(c(/C=N/N5CCN(C)CC5)c(O)c4c3C2=O)NC(=O)/C(C)=C\C=C\[C@H](C)[C@H](O)[C@@H](C)[C@@H](O)[C@@H](C)[C@H](OC(C)=O)[C@@H]1C,outcome,[1],inactive
same,outcome,[2],inactive
same,outcome,[3],inactive
same,outcome,[4],inactive
same,outcome,[5],inactive
same,outcome,[6],inactive
same,outcome,[7],inactive
same,outcome,[8],inactive
same,AC50,[9],19.4 µM (active)
same,outcome,[10],inactive
same,outcome,[11],inactive
same,outcome,[12],inactive
same,outcome,[13],inactive
same,outcome,[15],inactive
same,outcome,[16],inactive
same,outcome,[17],inactive
same,outcome,[18],inactive
same,outcome,[19],inactive
Cc1cccc2ccccc12,outcome,[1],inactive
same,outcome,[2],inactive
same,outcome,[3],inactive
same,outcome,[4],inactive
same,outcome,[5],inactive
same,outcome,[6],inactive
same,outcome,[7],inactive
same,outcome,[8],inactive
same,outcome,[9],inactive
same,outcome,[10],inactive
same,outcome,[11],inactive
same,outcome,[12],inactive
same,outcome,[13],inactive
same,outcome,[14],inactive
same,outcome,[15],inactive
same,outcome,[16],inactive
same,outcome,[17],inactive
same,outcome,[18],inactive
same,outcome,[19],inactive
CCOC(=O)O[C@H](C)OC(=O)c1ccc2c(c1)cc(C(=O)NC1CCN(C(C)C)CC1)n2Cc1cc(-c2ccc(Cl)s2)on1,AC50,[1],9.19 µM (active)
same,AC50,[2],7.43 µM (active)
same,AC50,[3],4.62 µM (active)
same,AC50,[4],6.27 µM (active)
same,AC50,[5],10.3 µM (active)
same,AC50,[6],4.13 µM (active)
same,AC50,[7],4.85 µM (active)
same,AC50,[8],6.12 µM (active)
same,AC50,[9],1.72 µM (active)
same,AC50,[10],5.16 µM (active)
same,AC50,[11],4.96 µM (active)
same,AC50,[12],4.35 µM (active)
same,AC50,[13],6.08 µM (active)
same,AC50,[14],6.2 µM (active)
same,AC50,[15],3.74 µM (active)
same,AC50,[16],3.81 µM (active)
same,AC50,[17],9.05 µM (active)
same,AC50,[18],10.4 µM (active)
same,AC50,[19],6.24 µM (active)
same,AC50,[20],6.3 µM (active)
